± gives the standard deviation of the averaged measurements. The full ranking holds about 33,000 sequences; the median of “E-score (rank enrichment, -0.5 to 0.5)” is about -0.0075, and the highest 2% start at about 0.23. The sample holds the highest values, similar sequences and a random draw of the others, so the mix is not that of the screen.
These sequences were tested on WT Max(13-93) synthetic (M65Nle) (assay: PBM 8-mer E-score (E-score (rank enrichment, -0.5 to 0.5)); higher = stronger preferential binding).
Protocol: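 Protein binding microarray (universal PBM chip covering all 10-mers in fixed probe flanks) with chemically synthesized human Max(13-93) bHLH-LZ analogs (not full-length Max) bearing noncanonical residues (hArg, Tha, Aib, Nle at 65) and aromatic Cys staples. Read-out per 8-mer (and its reverse complement): E-score (rank-based enrichment, -0.5 to 0.5) and Z-score of median probe intensity.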

First: CCCTTCTA
Second: ATCCCTAC
The “PBM 8-mer E-score” value of the first is higher: 0.2 ± 0.016 for the first, 0.0174 ± 0.027 for the second.

AAGAGTAA and CCAGGTAG are within error of each other in “PBM 8-mer E-score” value: 0.0887 ± 0.095 for the first, -0.0484 ± 0.088 for the second.

Going from CACGCGGA to AACGCGGC, the “PBM 8-mer E-score” value falls from 0.351 ± 0.014 to -0.0617 ± 0.052.

Compared with AACGCGGA, CACGCGGC is higher in “PBM 8-mer E-score” value: -0.0101 ± 0.013 for the first, 0.323 ± 0.0093 for the second.

Compared with CACGCGGG, GACGCGGC is lower in “PBM 8-mer E-score” value: 0.224 ± 0.044 for the first, -0.164 ± 0.043 for the second.

Compared with CGCAATAG, ACCATCCA is higher in “PBM 8-mer E-score” value: -0.129 ± 0.02 for the first, 0.0359 ± 0.035 for the second.

First: ACCTCAAG
Second: CGTATTCA
The “PBM 8-mer E-score” value of the first is higher: 0.0864 ± 0.0059 for the first, -0.00816 ± 0.064 for the second.

Compared with CACCTTTC, ACCGAAGC is lower in “PBM 8-mer E-score” value: 0.0495 ± 0.029 for the first, -0.0719 ± 0.043 for the second.

CGTGTTTA and CATGTTTA are within error of each other in “PBM 8-mer E-score” value: 0.274 ± 0.019 for the first, 0.302 ± 0.07 for the second.

AGTGTTTA and GGTGTTTA are within error of each other in “PBM 8-mer E-score” value: 0.0808 ± 0.099 for the first, -0.0165 ± 0.02 for the second.

Compared with GATGTTTA, CATGTTTC is higher in “PBM 8-mer E-score” value: 0.0913 ± 0.016 for the first, 0.192 ± 0.017 for the second.

First: CGATCCAG
Second: ACGTAACT
The “PBM 8-mer E-score” value of the first is lower: -0.318 ± 0.024 for the first, -0.0612 ± 0.056 for the second.

ATGGAGCC and ACCCTATC are within error of each other in “PBM 8-mer E-score” value: -0.159 ± 0.086 for the first, -0.0509 ± 0.049 for the second.

Compared with ATAATGCA, CACGTGCC is higher in “PBM 8-mer E-score” value: 0.161 ± 0.072 for the first, 0.472 ± 0.0067 for the second.

Going from CACGTGCG to TACGTGCA, the “PBM 8-mer E-score” value falls from 0.48552 ± 0.00018 to 0.126 ± 0.094.

Compared with AACGTGCT, AACGTGCC is lower in “PBM 8-mer E-score” value: 0.181 ± 0.038 for the first, 0.0848 ± 0.0026 for the second.

Compared with GACGTGCA, CACGTGCA is higher in “PBM 8-mer E-score” value: 0.132 ± 0.021 for the first, 0.4864 ± 0.0015 for the second.

GACGTGCC and CAGGTGCG are within error of each other in “PBM 8-mer E-score” value: -0.0759 ± 0.054 for the first, -0.186 ± 0.068 for the second.

Compared with AACGTGCA, CCCGTGCG is lower in “PBM 8-mer E-score” value: 0.283 ± 0.044 for the first, 0.00827 ± 0.054 for the second.

First: AACGTGCG
Second: AAACTCAG
The “PBM 8-mer E-score” value of the first is higher: 0.188 ± 0.037 for the first, -0.0399 ± 0.035 for the second.

AAGTGTCA and AAATAAGT are within error of each other in “PBM 8-mer E-score” value: 0.0618 ± 0.14 for the first, 0.126 ± 0.0013 for the second.

First: CTTGTTGC
Second: CTGCCGGA
The “PBM 8-mer E-score” value of the first is higher: 0.124 ± 0.046 for the first, -0.102 ± 0.082 for the second.

First: CCAAAACC
Second: ACAAAAAA
The “PBM 8-mer E-score” value of the first is lower: 0.0915 ± 0.13 for the first, 0.251 ± 0.016 for the second.

CAAAAACC and ACAAAAAC are within error of each other in “PBM 8-mer E-score” value: 0.241 ± 0.035 for the first, 0.215 ± 0.07 for the second.

First: CAAAACCC
Second: ACAAGCAC
The “PBM 8-mer E-score” value of the first is higher: 0.138 ± 0.027 for the first, 0.0152 ± 0.013 for the second.

Going from ACAAATGT to ACAAAAAT, the “PBM 8-mer E-score” value falls from 0.277 ± 0.073 to 0.111 ± 0.084.

ACAAATGA and ACAAATGG are within error of each other in “PBM 8-mer E-score” value: 0.104 ± 0.068 for the first, 0.196 ± 0.099 for the second.

Going from ACAAGCAA to GCAAGCAA, the “PBM 8-mer E-score” value falls from 0.239 ± 0.01 to -0.0138 ± 0.026.

Going from ACCACCTC to ACGTTTTC, the “PBM 8-mer E-score” value rises from 0.0118 ± 0.00067 to 0.116 ± 0.034.

ATAGAGTC and CGTCGAAG are within error of each other in “PBM 8-mer E-score” value: -0.13 ± 0.093 for the first, -0.152 ± 0.018 for the second.

CTAGCTCC and GCACGACA are within error of each other in “PBM 8-mer E-score” value: -0.117 ± 0.094 for the first, -0.0608 ± 0.098 for the second.

AAGCTGGA and GCAGAAGC are within error of each other in “PBM 8-mer E-score” value: -0.0702 ± 0.12 for the first, -0.118 ± 0.075 for the second.

Going from ATGTTCCC to CAAAAAAA, the “PBM 8-mer E-score” value rises from 0.0189 ± 0.083 to 0.248 ± 0.0035.

Compared with CCAAAAAA, ACAAAATC is lower in “PBM 8-mer E-score” value: 0.171 ± 0.017 for the first, 0.106 ± 0.0076 for the second.

First: CAAAAAAC
Second: ACAAAATG
The “PBM 8-mer E-score” value of the first is lower: 0.161 ± 0.012 for the first, 0.3408 ± 0.0015 for the second.

Compared with TAAAATAA, ACAAAATA is higher in “PBM 8-mer E-score” value: 0.15 ± 0.0044 for the first, 0.209 ± 0.054 for the second.

First: CAAAATAA
Second: AAAAATAA
The “PBM 8-mer E-score” value of the first is higher: 0.239 ± 0.012 for the first, 0.0936 ± 0.097 for the second.

CGTGCCCA and ATCTTAGG are within error of each other in “PBM 8-mer E-score” value: -0.00988 ± 0.079 for the first, -0.0691 ± 0.031 for the second.

CAGTGATG and ACGAGGCC are within error of each other in “PBM 8-mer E-score” value: 0.0281 ± 0.13 for the first, -0.0195 ± 0.14 for the second.

Compared with GCGCTCAC, ACCGCGTG is higher in “PBM 8-mer E-score” value: -0.00351 ± 0.038 for the first, 0.365 ± 0.056 for the second.

ACCGCGTA and ACAGCGTC are within error of each other in “PBM 8-mer E-score” value: 0.0537 ± 0.048 for the first, 0.0682 ± 0.028 for the second.

First: ACAGCGTA
Second: ACAGCGTG
The “PBM 8-mer E-score” value of the first is lower: -0.0609 ± 0.029 for the first, 0.235 ± 0.013 for the second.

Going from ACCGCGTC to GAACCCCC, the “PBM 8-mer E-score” value falls from -0.117 ± 0.08 to -0.387 ± 0.031.

ATCTTCAG and TAGTCAAA are within error of each other in “PBM 8-mer E-score” value: 0.0326 ± 0.1 for the first, 0.14 ± 0.09 for the second.

Going from TAGATTAA to CGATGCCC, the “PBM 8-mer E-score” value falls from 0.154 ± 0.027 to -0.19 ± 0.045.

First: AAAATCCA
Second: CAAACGGC
The “PBM 8-mer E-score” value of the first is higher: 0.26 ± 0.06 for the first, -0.279 ± 0.026 for the second.

First: GAAATCCA
Second: CAAAACCA
The “PBM 8-mer E-score” value of the first is lower: -0.0865 ± 0.057 for the first, 0.0992 ± 0.086 for the second.

TAAAACCA and GAAAACGA are within error of each other in “PBM 8-mer E-score” value: 0.148 ± 0.056 for the first, 0.0526 ± 0.057 for the second.

Compared with AAAAACCA, CAAATCCA is lower in “PBM 8-mer E-score” value: 0.238 ± 0.057 for the first, 0.0485 ± 0.13 for the second.

Going from AAAAACGA to CAAAACGA, the “PBM 8-mer E-score” value falls from 0.25 ± 0.03 to 0.0654 ± 0.066.

Going from AAAACGGC to GAAACGGC, the “PBM 8-mer E-score” value falls from 0.251 ± 0.16 to 0.0668 ± 0.011.

Reference: the supplement of paper PMC12636033
